In PubChem BioAssay (EPA / NIEHS):
Records with an inconclusive call do not appear. Calls of active or inactive are those of the source. How the source made its calls: active means hit-call score of the fitted dose curve at least 0.9, where 1 is the maximum; inconclusive means response in the unintended direction; inactive means score below 0.9.

The molecules below were run against human Phosphodiesterase 4A1 (PDE4A1), PDE4A (gene 5141) (UniProt P27815) (assay: NVS_ENZ_hPDE4A1: NovaScreen (NVS) Enzymatic Assay for human Phosphodiesterase 4A1 (PDE4A1) (AID 2283191)).
Procedure: NVS_ENZ_hPDE4A1 is a biochemical, single-readout assay that uses extracted gene-proteins in a cell-free assay. Measurements were taken 1 hour after chemical dosing in a 384-well plate.NVS_ENZ_hPDE4A1 is one of one assay component(s) measured or calculated from the NVS_ENZ_hPDE4A1 assay. It is designed to make measurements of enzyme activity, a form of enzyme reporter, as detected with fluorescence intensity signals by Fluorescence and electrophoretic mobility shift technology.Data from the assay component NVS_ENZ_hPDE4A1 was analyzed into 1 assay endpoint. This assay endpoint, NVS_ENZ_hPDE4A1, was analyzed in the positive analysis fitting direction relative to DMSO as the negative control and baseline of activity. Using a type of enzyme reporter, loss-of-signal activity can be used to understand changes in the enzymatic activity as they relate to the gene PDE4A. Furthermore, this assay endpoint can be referred to as a primary readout, because this assay has produced multiple assay endpoints where this one serves a enzymatic activity function. To generalize the intended target to other relatable targets, this assay endpoint is annotated to the esterase intended target family, where the subfamily is phosphodiesterase.
Binding assays used specific radioligands (tritiated, iodinated) with non-radioactive competitive displacement ligands in agonist or antagonist protocols (as indicated) and various reference compounds and inhibitors to titrate specific binding to receptors and transporters. Most enzyme assays (CYPs, kinases, phosphatases, proteases, HDACs) used recombinant protein and specific substrates (fluorescence mostly, some colorimetric and radioactive) and inhibitors, followed by a biochemical separation of substrate and product. All assays for the biochemical HTS were initially run in duplicate at a single concentration (10 uM for CYP450 assays and 25 uM for all others). Assay-chemical combinations meeting a pre-defined threshold (e.g., 30% inhibition and other criteria defined below) were then run in singleton concentration-response format with maximum concentration of 20 uM for CYPs and 50 uM for all others. Each assay was run with positive and negative controls, and concurrent controls on every plate. The follow-up (secondary) screen tested active chemical-pairs in concentration series, as well as a few additional assays not tested in the primary screen, some selected negative inactives, and several cases re-run in the concentration series for confirmatory purposes.

human Phosphodiesterase 4A1 (PDE4A1), PDE4A (gene 5141), sequence (P27815 whole entry, looked up): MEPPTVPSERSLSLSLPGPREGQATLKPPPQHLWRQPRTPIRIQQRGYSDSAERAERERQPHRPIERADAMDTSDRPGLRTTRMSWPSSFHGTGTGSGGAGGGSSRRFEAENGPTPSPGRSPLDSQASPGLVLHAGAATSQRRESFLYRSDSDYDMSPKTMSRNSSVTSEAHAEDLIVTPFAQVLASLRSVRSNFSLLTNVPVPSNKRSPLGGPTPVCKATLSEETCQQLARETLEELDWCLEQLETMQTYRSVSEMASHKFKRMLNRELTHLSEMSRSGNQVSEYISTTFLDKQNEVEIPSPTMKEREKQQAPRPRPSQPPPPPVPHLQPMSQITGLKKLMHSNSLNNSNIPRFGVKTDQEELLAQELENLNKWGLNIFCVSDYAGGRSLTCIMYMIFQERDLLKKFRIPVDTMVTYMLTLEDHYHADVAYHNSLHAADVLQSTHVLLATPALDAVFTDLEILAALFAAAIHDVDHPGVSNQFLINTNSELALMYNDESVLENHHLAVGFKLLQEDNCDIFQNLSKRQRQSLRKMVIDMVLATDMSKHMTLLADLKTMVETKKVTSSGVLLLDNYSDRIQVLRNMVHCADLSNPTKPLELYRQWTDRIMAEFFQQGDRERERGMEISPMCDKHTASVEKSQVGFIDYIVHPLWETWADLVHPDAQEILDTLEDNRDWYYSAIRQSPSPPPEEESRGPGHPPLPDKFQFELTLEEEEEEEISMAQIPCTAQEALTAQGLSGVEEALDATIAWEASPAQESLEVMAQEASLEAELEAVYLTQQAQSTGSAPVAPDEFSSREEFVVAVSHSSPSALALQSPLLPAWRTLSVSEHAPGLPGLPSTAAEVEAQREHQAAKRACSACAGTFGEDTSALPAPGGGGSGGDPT

AC50, active:
O=C(O)c1cccc(N(Cc2cccnc2)c2ccc(OC(F)F)c(OC(F)F)c2)c1 4.37 nM
Cn1c(=O)cc(Oc2ccc(F)cc2F)c2cnc(NCC(C)(C)O)nc21 914 nM
CCCCCCc1ccc(O)cc1O 39200 nM
Cn1c(=O)c2c(ncn2C)n(C)c1=O 25000 nM
COc1ccc(-n2nc(C(F)F)cc2-c2ccc(S(C)=O)cc2)cc1 (stereo not given) 2.29 nM

outcome, inactive:
CC1(C)C(=O)N(Br)C(=O)N1Br
O=C(O)c1cccc(Oc2ccccc2)c1
COC(=O)CC(=O)OC
O=C(O)c1cc(N=Nc2ccc(S(=O)(=O)Nc3ccccn3)cc2)ccc1O
O=C(O)CC(O)C(=O)O (stereo not given)
COc1cccc(-c2ccc(/C=C\CN3CCCCCC3)cc2Cl)c1
Cc1ccc(N)cc1O
CC[C@H]1CC[C@H](NCc2cc3c(cc2OC)[C@H]2C[C@H]2C(=O)N3C)[C@H](c2ccccc2)N1
CNS(=O)(=O)c1cc(C(=O)N2CCC(CCN3C4CCC3CC(n3c(C)nc5ccccc53)C4)(c3cccc(F)c3)CC2)c(Cl)cc1F (stereo not given)
C=CCCCCCCCCC(=O)O
